Data published in PubChem BioAssay (EPA / NIEHS).
Results filed as inconclusive are left out. Activity calls are given as the source filed them. Rule for the calls: active = hit-call score of the fitted dose curve at least 0.9, where 1 is the maximum; inconclusive = response in the unintended direction; inactive = score below 0.9.

Key:
[1] = target: human AMP-activated Protein Kinase, alpha 1 (AMPKa1), PRKAA1 (gene 5562) (UniProt Q13131); assay: NVS_ENZ_hAMPKa1: NovaScreen (NVS) Enzymatic Assay for human AMP-activated Protein Kinase, alpha 1 (AMPKa1) (AID 2283130)
Method in brief: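 Compounds were screened in duplicate at 25 uM, and those reaching ~30% inhibition were titrated up to 50 uM. The enzyme was recombinant human AMPKα1, and kinase turnover was read by fluorescence/mobility shift 1 h post-dosing as loss of signal versus DMSO.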

Caspase-1 (Homo sapiens) = Caspase-1 (Homo sapiens) (UniProt P29466); assay: NVS_ENZ_hCASP1: NovaScreen (NVS) Enzymatic Assay for human Caspase 1 (CASP1) (AID 2283132)
Procedure: (§1) NVS_ENZ_hCASP1 is a biochemical, single-readout assay that uses extracted gene-proteins from E. coli in a cell-free assay. Measurements were taken 1 hour after chemical dosing in a 96-well plate.NVS_ENZ_hCASP1 is one of one assay component(s) measured or calculated from the NVS_ENZ_hCASP1 assay. It is designed to make measurements of enzyme activity, a form of enzyme reporter, as detected with fluorescence intensity signals by Fluorescence technology.Data from the assay component NVS_ENZ_hCASP1 was analyzed into 1 assay endpoint. This assay endpoint, NVS_ENZ_hCASP1, was analyzed in the positive analysis fitting direction relative to DMSO as the negative control and baseline of activity. […] Furthermore, this assay endpoint can be referred to as a primary readout, because this assay has produced multiple assay endpoints where this one serves a enzymatic activity function. […]
(§2) Binding assays used specific radioligands (tritiated, iodinated) with non-radioactive competitive displacement ligands in agonist or antagonist protocols (as indicated) and various reference compounds and inhibitors to titrate specific binding to receptors and transporters. Most enzyme assays (CYPs, kinases, phosphatases, proteases, HDACs) used recombinant protein and specific substrates (fluorescence mostly, some colorimetric and radioactive) and inhibitors, followed by a biochemical separation of substrate and product. […]

[2] = target: human Caspase 2 (CASP2), CASP2 (gene 835) (UniProt P42575); assay: NVS_ENZ_hCASP2: NovaScreen (NVS) Enzymatic Assay for human Caspase 2 (CASP2) (AID 2283135)
Procedure: as §1, with “NVS_ENZ_hCASP2” for “NVS_ENZ_hCASP1”, “plate.NVS_ENZ_hCASP2” for “plate.NVS_ENZ_hCASP1”, “NVS_ENZ_hCASP2,” for “NVS_ENZ_hCASP1,”
as §2

human Caspase 2 (CASP2), CASP2 (gene 835), sequence (P42575 whole entry, looked up): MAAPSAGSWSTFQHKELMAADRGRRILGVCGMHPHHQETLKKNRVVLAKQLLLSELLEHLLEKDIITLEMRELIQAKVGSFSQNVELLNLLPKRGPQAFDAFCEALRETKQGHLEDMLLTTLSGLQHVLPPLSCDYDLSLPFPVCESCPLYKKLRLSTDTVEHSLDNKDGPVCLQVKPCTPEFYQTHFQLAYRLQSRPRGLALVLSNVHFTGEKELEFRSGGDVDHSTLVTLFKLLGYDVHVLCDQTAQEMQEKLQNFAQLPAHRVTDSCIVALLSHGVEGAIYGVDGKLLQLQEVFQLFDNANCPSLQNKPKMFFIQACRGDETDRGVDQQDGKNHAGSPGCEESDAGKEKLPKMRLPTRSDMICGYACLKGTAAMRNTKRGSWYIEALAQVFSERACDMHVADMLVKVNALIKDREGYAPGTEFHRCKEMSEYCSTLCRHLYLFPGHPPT
human AMP-activated Protein Kinase, alpha 1 (AMPKa1), PRKAA1 (gene 5562), sequence (Q13131 whole entry, looked up): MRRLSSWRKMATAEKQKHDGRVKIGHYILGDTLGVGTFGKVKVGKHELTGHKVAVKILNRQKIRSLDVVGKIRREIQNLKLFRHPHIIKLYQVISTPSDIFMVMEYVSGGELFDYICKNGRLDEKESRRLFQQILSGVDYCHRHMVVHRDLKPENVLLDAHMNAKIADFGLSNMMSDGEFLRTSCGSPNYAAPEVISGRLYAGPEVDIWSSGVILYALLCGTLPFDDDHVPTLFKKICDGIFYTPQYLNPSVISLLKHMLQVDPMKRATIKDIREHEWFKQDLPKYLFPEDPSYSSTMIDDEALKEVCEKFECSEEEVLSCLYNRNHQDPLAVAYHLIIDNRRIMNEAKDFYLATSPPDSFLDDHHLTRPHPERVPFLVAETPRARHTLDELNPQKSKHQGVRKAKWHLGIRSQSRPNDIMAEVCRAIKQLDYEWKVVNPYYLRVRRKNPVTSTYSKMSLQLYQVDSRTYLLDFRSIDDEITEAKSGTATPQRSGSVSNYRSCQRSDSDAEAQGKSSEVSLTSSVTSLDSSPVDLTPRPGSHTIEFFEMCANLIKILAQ
Caspase-1 (Homo sapiens), sequence (P29466 whole entry, looked up): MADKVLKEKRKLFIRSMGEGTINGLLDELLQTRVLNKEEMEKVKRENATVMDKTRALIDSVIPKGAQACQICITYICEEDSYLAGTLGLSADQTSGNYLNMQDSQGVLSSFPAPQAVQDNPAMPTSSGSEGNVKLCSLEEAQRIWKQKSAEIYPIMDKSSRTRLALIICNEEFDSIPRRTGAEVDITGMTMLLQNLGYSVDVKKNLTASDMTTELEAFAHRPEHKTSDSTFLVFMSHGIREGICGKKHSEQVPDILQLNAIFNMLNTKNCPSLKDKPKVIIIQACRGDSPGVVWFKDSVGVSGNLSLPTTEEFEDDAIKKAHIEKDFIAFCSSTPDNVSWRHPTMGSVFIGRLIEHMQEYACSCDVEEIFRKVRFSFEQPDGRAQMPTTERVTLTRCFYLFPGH

Row | SMILES | outcome [1] | outcome (Caspase-1 (Homo sapiens)) | outcome [2]
1 | CO/C=C(/C(=O)OC)c1ccccc1Oc1cc(Oc2ccccc2C#N)ncn1 | inactive |  | 
2 | CNC(=S)S |  | inactive | inactive
